High-throughput results from PubChem.
Only some compounds are listed: those with a hit (about 6.2% of all), similar ones and a draw of the others.
HCMV inh: qHTS Assay for inhibitors of the human cytomegalovirus (HCMV) | HFF cells, HCMV-luciferase reporter, 72 h; stronger effect = lower value | activity change, negative = inhibition, % at 57.5 µM | 410,000 tested, 4.5% active | AID 1259415, 2018; in the data active = activity change below about -60%; inconclusive = no clear call, values can overlap the other calls; inactive = above about -39%; also: % is scaled to controls: 0 for no effect and ±100 for the full control effect
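Luciferase read-out from HCMV-luciferase-infected HFFs (MOI 1 PFU/cell) 72 h post infection at 37C; compounds added after 16 h cell attachment; activity normalized between buffer-only basal and Salinomycin (10uM) inhibitor controls.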
Lassa entry inh: qHTS for Inhibitors of binding or entry into cells for Lassa Virus; Lassa virus pseudotype entry inhibition, cell reporter; Potency, µM (series often up to 37.9 µM), inactives show at the highest dose activity change, negative = inhibition, most hits filed as inhibitors; 300,000 tested, 1.2% active; AID 540256, 2011; calls by dose curve; tested in HEK293 cells; also: potency is read from the fitted curve at half-maximal effect; % is scaled to controls: 0 for no effect and ±100 for the full control effect; nearly all actives have a fitted effect of over 50% in size
MARV entry inh: qHTS for inhibitors of binding or entry into cells for Marburg Virus; AID 540276, 2011; 300,000 tested, 1.8% active; Marburg virus pseudotyped entry inhibition, cell reporter; Potency, µM (titrated, usually from 37.8 µM), without a hit: at the top dose activity change, negative = inhibition, actives largely listed as inhibitors; calls by dose curve; tested in HEK293 cells; also: potency is read from the fitted curve at half-maximal effect; % is scaled to controls: 0 for no effect and ±100 for the full control effect
FMDV antiviral: High Throughput Screening for Foot and Mouth Disease Virus Antivirals. Potency, µM (series often up to 57.9 µM), inactives show at the highest dose activity change, negative = inhibition, usual class: inhibitors. FMDV antiviral cell-based qHTS. 410,000 tested, 1.2% active. AID 1159524, 2015; calls by dose curve; tested in HEK293T cells; also: read-out not given here; potency is read from the fitted curve at half-maximal effect; % is scaled to controls: 0 for no effect and ±100 for the full control effect; nearly all actives have a fitted effect of over 45% in size
WI-38 cytotox: High Content Assay for Compounds that inhibit the Assembly of the Perinucleolar Compartment: WI-38 Cytotoxicity; shares compounds with MARV entry inh; WI-38 normal lung fibroblasts, ATPLite luminescence ATP viability, 24 h; 120 tested, under 10 active; Potency, µM (doses to about 46.1 µM), for the others: top-dose activity change, negative = cytotoxicity, most hits filed as inhibitors; AID 2729, 2010
PNC assembly inh: High Content Assay for Compounds that inhibit the Assembly of the Perinucleolar Compartment: Confirmation of PNC Inhibition | Potency, µM (series often up to 46.1 µM), for inactives: at the top dose activity, negative = PNC inhibition, usual class: inhibitors | AID 2730, 2010 | 120 tested, 50% active | PC3M PTB-GFP, PNC prevalence imaging, 16 h | shares compounds with MARV entry inh
PC3M casp3-7: High Content Assay for Compounds that inhibit the Assembly of the Perinucleolar Compartment: PC3M Caspase 3/7 Activation | shares compounds with MARV entry inh | PC3M-GFP caspase 3/7 activation, luminescence, 24 h | activity change, positive = activation, % at 46.1 µM | 120 tested, under 10 active | AID 2731, 2010
Active calls of the source: *; ? = inconclusive; · = not tested or not shown; [ ] = dose if it differs, or a comment. Unless noted, calls follow the shape of the dose curve; as a rule, active = well fitted curve in the direction sought with a large enough effect; inconclusive = small, poorly fitted or top-dose-only effect, or another doubt; inactive = no such curve, though single readings can be large; an effect the other way counts as inactive or inconclusive.

SMILES | HCMV inh | Lassa entry inh | MARV entry inh | FMDV antiviral | WI-38 cytotox | PNC assembly inh | PC3M casp3-7
Cc1cc(SCC(=O)c2cc(C)n(C)c2C)nc2ccccc12 | -21 | ? | ? | -8% | -11% | ? | 5
O=C(NCc1ccc(F)cc1)c1ccc2c(c1)nnn2C1CCCC1 | -6 | -6%[46.1 µM] | · | -2% | · | · | ·
CC(=O)Nc1ccc(S(=O)(=O)Oc2ccc3c(c2)C(C)=CC(C)(C)N3)cc1 | · | 0.82µM* | ? | · | -10% | 5µM* | -5
C=CCN=c1scc(-c2ccccc2)n1/N=C/c1ccccn1 | -99* | ? | 2.8µM* | 10% | ? | 2µM* | -15
CC(C)NC(=O)Cn1nc(N2CCN(c3ccccc3)CC2)ccc1=O | -1 | -1%[46.1 µM] | · | -13% | · | · | ·
CC(C)CC(=O)Nc1nnc(S(=O)(=O)N(CC(C)C)c2ccccc2)s1 | 68 | ? | · | 0% | · | · | ·
CC(=O)Nc1nonc1-c1nc2ccccc2n1CCC(C)C | ? | -5% | ? | -25% | · | · | ·
C=CCNC(=S)N/N=C(\C)c1ccccn1 | -103* | 0.21µM* | 0.26µM* | ? | -27% | 5µM* | -3
O=C(COCc1cc(-c2ccco2)on1)Nc1ccc(OC(F)(F)F)cc1 | 0 | -5%[46.1 µM] | · | -16% | · | · | ·
Cc1cccc(/C=C(\c2nc3ccccc3[nH]2)S(=O)(=O)c2ccccc2)c1 | -98* | ? | 13µM* | 8.9µM* | ? | 22µM* | -10
O=C(COC(=O)Cc1ccsc1)NCC1CCCCC1 | 15 | -4% | 3%[46.1 µM] | -2% | -9% | -13% | 0
O=c1[nH]c(SCc2ccccc2[N+](=O)[O-])nc2nc[nH]c12 | ? | · | · | -14% | · | · | ·
COc1ccc(-c2csc(NC(=O)c3ccc(OCC(=O)N4CCOCC4)c(OC)c3)n2)cc1 | -24 | ? | ? | ? | 2% | ? | -8
CC(=O)Nc1cc(-c2ccc(CO)cc2)cn2c(-c3ccc(F)c(Cl)c3)cnc12 | -37 | · | · | -18% | · | · | ·
CN(CC[C@@H](Oc1ccc(-c2ccccc2)cc1)c1ccc(F)cc1)CC(=O)O | · | · | · | -25% | · | · | ·
CCOC(=O)Cn1c(-c2nonc2NC(=O)c2ccccc2F)nc2ccccc21 | -98* | 0.28µM* | 0.28µM* | -17% | ? | 4.5µM* | 1
O=C(Cc1coc2ccc3ccccc3c12)Nc1nnc(C2CC2)s1 | -77* | 2.5µM* | ? | -18% | -7% | 7.9µM* | 1
Cc1nc2ccccc2c(=O)n1/N=C/c1ccccn1 | ? | 26% | 18% | · | · | · | ·
Cc1cc(SCC(=O)O)nc2ccccc12 | 11 | 17% | ? | -16% | · | · | ·
Cc1ccc(NC(=S)c2nc3ccccc3[nH]2)c(C)c1 | 50 | ? | ? | -52% | · | · | ·
N=c1scc(-c2ccccc2)n1/N=C/c1ccco1 | 8 | -19% | ? | 33% | · | · | ·
O=C(N/N=C/c1c(O)ccc2ccccc12)c1cccc(C(F)(F)F)c1 | -105* | ? | 2.6µM* | ? | -18% | ? | 8
CC(=O)Nc1cccc(Oc2ncnc3scc(-c4ccc(C)cc4)c23)c1 | -66* | ? | -18% | ? | 27% | -1% | -5
O=C(NCc1ccco1)C1CCN(Cc2ccc(F)cc2)CC1 | 2 | 15% | 2%[46.1 µM] | -13% | -6% | -6% | -2
Cc1cc(=O)[nH]c(N=N/C(=N/Nc2ccccc2C)c2ccccc2)n1 | -86* | 4µM* | 0.79µM* | -9% | -7% | ? | -8
SMILES | HCMV inh | Lassa entry inh | MARV entry inh | FMDV antiviral | WI-38 cytotox | PNC assembly inh | PC3M casp3-7
O=c1[nH]cnc2c1C(c1ccccc1[N+](=O)[O-])c1c(nc[nH]c1=O)O2 | 57 | -6% | 1% | -15% | ? | -22% | 1
CC1=CC(C)(C)Nc2ccc(OS(=O)(=O)c3ccc(C)cc3)cc21 | -37 | -14% | -17% | -23% | · | · | ·
Cc1ccc(-n2cc(-c3ccccc3)c3c(NN4CCOCC4)ncnc32)cc1 | ? | -9% | 3% | -21% | 16% | -20% | -2
C[C@H](CO)N1C[C@H](C)[C@H](CN(C)C(=O)Nc2ccnc(N3CCOCC3)c2)OCc2cnnn2CCCC1=O | 7 | · | · | -23% | · | · | ·
COc1ccc(OC)c(NC(=O)c2ccc(OCC(=O)N3CCOCC3)c(OC)c2)c1 | 19 | -1% | 12%[46.1 µM] | -11% | · | · | ·
O=C(COC(=O)Cc1ccc(Br)cc1)NCC1CCCCC1 | ? | 25%[46.1 µM] | 5%[46.1 µM] | -14% | · | · | ·
COc1ccc(S(=O)(=O)N2CCC(n3c(C(F)(F)F)nc4cccnc43)CC2)cc1OC | -8 | 0%[46.1 µM] | · | -19% | · | · | ·
CCOc1ccc(CN(C)CC(=O)Nc2cc(OC)c([N+](=O)[O-])cc2C)cc1 | 11 | 0% | 8% | ? | -22% | -20% | -8
O=C(NCc1ccco1)C1CCCCC1 | ? | 6% | -6% | -18% | · | · | ·
CCN=c1scc(-c2ccccc2)n1/N=C/c1ccccn1 | · | 1.5µM* | ? | ? | 16µM* | 4µM* | -24
